Laboratory results taken from PubChem BioAssay (NCI).
About 83,000 compounds went through this panel and 20% of them were active in at least one assay; those are over-represented in the sample as a whole.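 Cell lines were cultured in 96-well plates, exposed to a single compound concentration, and assessed for percent growth 48 hours later.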 Calls of active or inactive are those of the source.

What follows are molecules tested on ACHN renal (assay: NCI-60 one-dose screen, 48 h (100 = growth as untreated, 0 = no growth, -100 = all killed)). Conditions: 10 µM unless noted.
Experimental: Growth inhibition of the ACHN human tumor cell line is measured as a screen for anti-cancer activity. Cells are grown in 96 well plates and exposed to the test compound for 48 hours. Compounds are tested at a single concentration, which is 10^-5 M for most compounds. The reported endpoint is percent growth (GI% or GIPRCNT), where numbers from 0 - 100% represent growth inhibition, and numbers from -100% - 0 represent cell death. For example, a value of 40 represents 60% growth inhibition. A value of 0 means no net growth occurred over the course of the experiment. A value of -40 indicates 40% of cells at the beginning of the experiment died by the end of the experiment. A value of -100 means all cells are dead at the end of the experiment.
NCI-60 Human Tumor Cell Lines Screen was performed using the standard one-dose NCI protocol, which is described in more detail at https://dtp.cancer.gov/discovery_development/nci-60/default.htm.
Compounds with GIPRCNT values below 10 were considered active. Activity score was based on GIPRCNT using the following formula: […]
Score is 0 for GIPRCNT values of 100 or above, 50 for GIPRCNT values of 0, and 100 for GIPRCNT values of -100.

Compound | growth
CCOC(=O)C1(C)CCCC1N (stereo not given) | 106% (inactive)
O=C1C(=O)c2cc([N+](=O)[O-])ccc2-c2ccccc21 | -99.3% (active)
Cn1c(-c2ccccc2)c(/C=C/C2=[N+](C)c3ccccc3C2(C)C)c2ccccc21 | 18.2% (inactive)
NC(=S)N/N=C\c1nccc2c(N)cccc12 | -7.84% (active)
Cc1ccc(NC2=CC(=O)C(=O)c3ccccc32)cc1 | 21.9% (inactive)
CCCC[n+]1c(/C=C\c2c(OC)cc(OC)cc2OC)ccc2ccccc21 | 9.92% (active)
COc1cc(/C=C/c2ccnc3ccccc23)cc(OC)c1OC | 54.7% (inactive)
O=C(c1ccccc1)C(Br)C(Br)c1ccccc1 (stereo not given) | 18.8% (inactive)
O=C1/C(=C/c2ccccc2)CCC/C1=C\c1ccccc1 | 95.6% (inactive)
Cc1nc([N+](=O)[O-])c(Sc2nncc(-c3ccccc3)n2)n1C | 62.6% (inactive)
Cc1cc2nc(CC(=O)c3ccncc3)c(=O)[nH]c2cc1C | 93.6% (inactive)
CC(C)(C)c1ccc(O)c(-c2ccccc2)c1 | 102% (inactive)
CCCCCCCCCCCCCCCC[N+]1(C)CCCC1c1cccnc1 (stereo not given) | 85.6% (inactive)
CC(/C=N/NC(N)=S)Cc1ccc(C(C)C)cc1 (stereo not given) | 103% (inactive)
N#CCc1cccc2ccccc12 | 103% (inactive)
CCCCCCCCC(=O)OCCCC(CCC(CCC1CCCO1)OC(=O)CCCCCCCC)OC(=O)CCCCCCCC (stereo not given) | 107% (inactive)
CCCCCCN(CCCCCC)CCCNc1nccc2ccccc12 | 19.2% (inactive)
Cc1ccc(Nc2ccc(O)c3c2C(=O)c2c(O)ccc(Nc4ccc(C)cc4)c2C3=O)cc1 | 100% (inactive)
CCCCCCCCCCCC1N=C(N)N=C(N)N1c1cccc(Br)c1 (stereo not given) | 25.3% (inactive)
C[n+]1ccccc1C[n+]1ccccc1 | 112% (inactive)

Compound | growth
OC(c1cc(C23CC4CC(CC(C4)C2)C3)nc2c(Cl)cc(Cl)cc12)C1CCCCN1 (stereo not given) | -70.1% (active)
O=C(Nc1cccc(C(F)(F)F)c1)Oc1ccc(Cl)c2cccnc12 | -2.14% (active)
CCCCN(CCCC)CCCCCCCCCCO | 97.1% (inactive)
O=C(Cc1nc2cc(Cl)c(Cl)cc2nc1CC(=O)c1ccccc1)c1ccccc1 | 59.2% (inactive)
Cc1cc(C(=O)c2ccc(Cl)cc2)ccc1O | 87.3% (inactive)
CCCc1cc(=O)oc2c3c(c4c(c12)OC(C)(C)CC4)OC(C)[C@H](C)[C@@H]3O (stereo not given in full) | 66.1% (inactive)
Clc1ccc(Cc2nc3ccccc3s2)cc1 | 98.5% (inactive)
N#CC1c2ccccc2C=CN1C(=O)CCCl (stereo not given) | -6.33% (active)
C1=C(c2ccccc2)c2ccccc2C1 | 81.7% (inactive)
CCCCCCC1N=C(N)N=C(N)N1c1cccc(Cl)c1 (stereo not given) | 53.9% (inactive)
C[C@@]1(CO)[C@H](O)CC[C@@]2(C)[C@H]1CC[C@H]1C[C@@H]3C[C@@]12CC[C@@]3(O)COC(=O)CN | 14.6% (inactive)
Cc1cc(C)c([I+]c2c(C)cc(C)cc2C)c(C)c1 | -16.1% (active)
CCCCCCCCCCCCCCCCCC[S+](C)CC (stereo not given) | 16.2% (inactive)
CCC[CH2][Sn]1([CH2]CCC)[O]C2C(CO)OC(n3ccc(N)nc3=O)C2[O]1 (stereo not given) | -83.9% (active)
CCCCC(CCc1ccc([N+](=O)[O-])cc1)(C(C)=O)C(=O)OCC (stereo not given) | 114% (inactive)
CCN1CCCC(Nc2cc(C)nc(/N=C(/N)Nc3ccc(Cl)c(Cl)c3)n2)C1 (stereo not given) | -25.1% (active)
CC(=O)c1ccc2c(c1)CCc1ccccc1-2 | 108% (inactive)
CCOc1ccc(C(CN2CCOCC2)C(C)=O)cc1OC (stereo not given) | 79.6% (inactive)
Oc1ccc(Cl)cc1C(c1cc(Cl)ccc1O)C(Cl)(Cl)Cl | -7.96% (active)
Cc1nc(Sc2nc3ccc([N+](=O)[O-])cc3s2)sc1C | 11.4% (inactive)
